Measured values published in PubChem BioAssay AID1159580 (chemical genetic matrix, 2015).
Several values for one entry are separate records, joined by “and”; a condition that tells them apart may be missing. Identical values can stand only once. In all, about 5,500 compounds went through this assay and about 2,000 (36%) were called active. Inconclusive results (about 18%) are left out. No stated cut-off is given here; in the data, active means normalized growth mostly below about 0.91 (no sharp cut-off); inconclusive means no clear call, values can overlap the other calls; inactive means mostly above about 0.92. The list shows a part of the results.

Assay: chemical genetic growth profiling, strain panel (AID 1159580);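 further: tested at 20 µM; growth read once vehicle control cultures reached saturation at 30 °C; 1 = growth at the plate median or of vehicle wells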
Conditions: S. cerevisiae deletion strains, growth OD

Measured: normalized growth

O=C1CCCN1CC#CCN1CCCC1
inactive: locus YAL013W, strain DEP1, stronger effect = lower value 1.02 and 1.01 | locus YAL021C, strain ccr4, stronger effect = lower value 1.01 | locus YAL026C, strain drs2, stronger effect = lower value 1.03 | locus YAL030W, strain snc1, stronger effect = lower value 1.02 | locus YAL040C, strain CLN3, stronger effect = lower value 1.01 | locus YBL061C, strain skt5, stronger effect = lower value 1.02 | locus YBR009C, strain hhf1, stronger effect = lower value 1.01 | locus YBR021W, strain FUR4, stronger effect = lower value 0.985 and 1.01 | locus YBR023C, strain chs3, stronger effect = lower value 1.02 | locus YBR171W, strain sec66, stronger effect = lower value 1.02 | locus YBR229C, strain ROT2, stronger effect = lower value 1 and 1.01 | locus YBR231C, strain swc5, stronger effect = lower value 1.03 | locus YBR279W, strain paf1, stronger effect = lower value 1.01 | locus YCL011C, strain gbp2, stronger effect = lower value 1.02 | locus YCL016C, strain dcc1, stronger effect = lower value 1.02 | locus YCL029C, strain bik1, stronger effect = lower value 1.01 and 1.02 | locus YCL061C, strain MRC1 (second series), stronger effect = lower value 1 | locus YCL069W, strain vba3, stronger effect = lower value 1.02 | locus YCR088W, strain abp1, stronger effect = lower value 1.03 | locus YDL005C, strain med2, stronger effect = lower value 1.03 | locus YDL035C, strain GPR1, stronger effect = lower value 1 and 1.03 | locus YDL040C, strain nat1, stronger effect = lower value 1.01 | locus YDL074C, strain BRE1, stronger effect = lower value 0.994 and 1.02 | locus YDL101C, strain DUN1, stronger effect = lower value 0.997 and 1.01 | locus YDL134C, strain PPH21, stronger effect = lower value 1.01 | locus YDL185W, strain tfp1, stronger effect = lower value 1.03 and 1.01 | locus YDL192W, strain arf1, stronger effect = lower value 1.01 and 1.02 | locus YDR001C, strain nth1, stronger effect = lower value 1.02 | locus YDR069C, strain doa4, stronger effect = lower value 1.03 | locus YDR101C, strain arx1, stronger effect = lower value 0.979 and 1.01 | locus YDR137W, strain rgp1, stronger effect = lower value 1.03 | locus YDR150W, strain NUM1, stronger effect = lower value 1.01 and 1 and 1.02 | locus YDR159W, strain sac3, stronger effect = lower value 0.999 | locus YDR162C, strain NBP2, stronger effect = lower value 1.02 and 1.01 | locus YDR195W, strain ref2 1.02 | locus YDR297W, strain sur2, stronger effect = lower value 1.02 | locus YDR318W, strain mcm21, stronger effect = lower value 1.01 and 1.02 | locus YDR334W, strain swr1, stronger effect = lower value 1.02 | locus YDR335W, strain msn5, stronger effect = lower value 1.02 | locus YDR363W, strain ESC2, stronger effect = lower value 1.01 | locus YDR388W, stronger effect = lower value 1.01 | locus YDR392W, strain spt3, stronger effect = lower value 1.01 | locus YDR502C, strain sam2, stronger effect = lower value 1.02 and 1.01 | locus YEL003W, strain gim4, stronger effect = lower value 1.02 | locus YEL037C, strain rad23, stronger effect = lower value 1.02 | locus YEL061C, strain CIN8 (second series), stronger effect = lower value 1.02 | locus YEL061C, strain CIN8, stronger effect = lower value 1 | locus YER002W, strain NOP16, stronger effect = lower value 0.985 | locus YER015W, strain faa2, stronger effect = lower value 1.02 | locus YER016W, strain bim1, stronger effect = lower value 1.01 | locus YER110C, stronger effect = lower value 1.02 | locus YER111C, strain swi4, stronger effect = lower value 1.03 | locus YER155C, strain BEM2 (second series), stronger effect = lower value 1.03 | locus YER155C, strain BEM2, stronger effect = lower value 0.994 and 1.01 | locus YER167W, strain BCK2, stronger effect = lower value 1 and 1.02 | locus YFR010W, strain ubp6, stronger effect = lower value 1.03 | locus YGL078C, strain dbp3, stronger effect = lower value 1.02 and 0.999 | locus YGL086W, strain mad1, stronger effect = lower value 0.999 and 1.03 | locus YGL167C, strain pmr1, stronger effect = lower value 1.01 | locus YGL173C, strain kem1, stronger effect = lower value 1.01 | locus YGL227W, strain vid30, stronger effect = lower value 1.02 | locus YGL240W, strain doc1, stronger effect = lower value 1.02 | locus YGL248W, strain PDE1, stronger effect = lower value 1.02 and 1.01 | locus YGL253W, strain hxk2, stronger effect = lower value 1.02 | locus YGR078C, strain PAC10, stronger effect = lower value 1 and 0.996 and 1.01 | locus YGR135W, strain pre9, stronger effect = lower value 1.04 and 0.991 | locus YGR229C, strain SMI1, stronger effect = lower value 1 | locus YGR252W, strain gcn5, stronger effect = lower value 1.1 and 1.03 | locus YHR013C, strain ard1, stronger effect = lower value 1.04 | locus YHR027C, strain rpn1, stronger effect = lower value 1.02 | locus YHR030C, strain SLT2, stronger effect = lower value 1.01 and 1.02 | locus YHR079C, strain IRE1 (second series), stronger effect = lower value 1.01 and 1.02 | locus YHR079C, strain IRE1, stronger effect = lower value 1.02 | locus YHR094C, strain hxt1, stronger effect = lower value 1.01 | locus YHR129C, strain ARP1, stronger effect = lower value 1 | locus YHR142W, strain chs7, stronger effect = lower value 1.05 | locus YHR200W, strain rpn10, stronger effect = lower value 1.01 and 1.02 | locus YIL066C, strain RNR3, stronger effect = lower value 1.02 and 1.03 | locus YIL073C, strain SPO22, stronger effect = lower value 1.06 and 1.1 | locus YIL125W, strain kgd1, stronger effect = lower value 1 and 1.01 | locus YIR030C, strain dcg1, stronger effect = lower value 1.01 and 1.02 | locus YJL092W, strain hpr5, stronger effect = lower value 1.01 | locus YJL095W, strain BCK1 (second series), stronger effect = lower value 1.02 | locus YJL095W, strain BCK1, stronger effect = lower value 1 and 1.03 and 0.996 | locus YJL115W, strain asf1, stronger effect = lower value 1.04 | locus YJL129C, strain trk1, stronger effect = lower value 1.04 | locus YJL134W, strain LCB3, stronger effect = lower value 1.01 | locus YJL154C, strain vps35, stronger effect = lower value 1.01 | locus YJL164C, strain tpk1, stronger effect = lower value 1.02 | locus YJL166W, strain qcr8, stronger effect = lower value 1.02 | locus YJL168C, strain set2, stronger effect = lower value 1 and 1.02 | locus YJL187C, strain SWE1 (second series), stronger effect = lower value 0.999 and 1 | locus YJL187C, strain SWE1, stronger effect = lower value 1.02 | locus YJR043C, strain POL32, stronger effect = lower value 1 and 1.02 | locus YJR066W, strain TOR1, stronger effect = lower value 0.971
